About 7,900 targets were measured; listed, in parts, are those with a hit and a random draw of the rest. About 0.6% of all pairs of compound and target were hits.
Columns and labels:
Assay in all cases: log2 fold change, soluble protein after heating vs DMSO (PISA); higher = thermal stabilisation; K562 cells, 10 uM, 30 min; active = over 0.2 and 3.5 SD of the protein, either way, in both replicates (recomputed)
[1] = compound: CC[C@@H]1C(=O)N(C)c2cnc(Nc3ccc(C(=O)NC4CCN(C)CC4)cc3OC)nc2N1C1CCCC1
Summary of the method: (§1)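 Quantification of soluble protein used TMTpro 16plex LC-MS/MS, with channel sums equalised. Samples were the supernatant after 21,000xg for 90 min of pooled aliquots from K562 cells (2×10^6 cells/mL) treated with 10 μM compound for 30 min, heated for 3 min over 48°C-58°C, and extracted in PBS with 0.5% NP-40 at 4°C. Values, from duplicates, describe thermal stability against control samples on a log2 fold-change scale.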

volasertib = compound: CC[C@@H]1C(=O)N(C)c2cnc(Nc3ccc(C(=O)N[C@H]4CC[C@H](N5CCN(CC6CC6)CC5)CC4)cc3OC)nc2N1C(C)C [volasertib]
Summary of the method: as §1

[2] = compound: CC[C@H](C)N1C=C(C2=C(C=C(C=C21)C3=CN=C(C=C3)N4CCNCC4)C(=O)NCC5=C(C=C(NC5=O)C)C)C
Summary of the method: as §1

epoxomicin = compound: CC[C@H](C)[C@@H](C(=O)N[C@@H]([C@@H](C)O)C(=O)N[C@@H](CC(C)C)C(=O)[C@]1(CO1)C)NC(=O)[C@H]([C@@H](C)CC)N(C)C(=O)C [epoxomicin]
Summary of the method: as §1

[3] = compound: CCn1c(C(=O)N(C2CC2)C2CC2)cc2c3c(ncn3C)c(Nc3cc(C)n(C)n3)nc21
Summary of the method: as §1

[4] = compound: CCn1cc(-c2ccnc3[nH]c(-c4cccc(CN(C)C)c4)cc23)c(-c2ccc(NC(=O)N(C)C)cc2)n1
Summary of the method: as §1

[5] = compound: CN(C)CC(=O)Nc1ccc2[nH]c(=O)c3ccccc3c2c1
Summary of the method: as §1

rosiglitazone = compound: CN(CCOC1=CC=C(C=C1)C[C@H]2C(=O)NC(=O)S2)C3=CC=CC=N3 (racemic) [rosiglitazone]
Summary of the method: as §1

[6] = compound: CN1C2=C(C3=C1C(=O)N(N=C3)CC4=CC(=CC=C4)N)SC(=C2)S(=O)C
Summary of the method: as §1

[7] = compound: CN1CCC(CNc2ccc3ncc(-c4cccc(OC(F)(F)F)c4)n3n2)CC1
Summary of the method: as §1

saracatinib = compound: CN1CCN(CCOc2cc(OC3CCOCC3)c3c(Nc4c(Cl)ccc5c4OCO5)ncnc3c2)CC1 [saracatinib]
Summary of the method: as §1

sotrastaurin = compound: CN1CCN(c2nc(C3=C(c4c[nH]c5ccccc45)C(=O)NC3=O)c3ccccc3n2)CC1 [sotrastaurin]
Summary of the method: as §1

alvocidib = compound: CN1CC[C@H](c2c(O)cc(O)c3c(=O)cc(-c4ccccc4Cl)oc23)[C@H](O)C1 [alvocidib]
Summary of the method: as §1

Tubastatin A = compound: CN1CCc2c(c3ccccc3n2Cc2ccc(C(=O)NO)cc2)C1 [Tubastatin A]
Summary of the method: as §1

[8] = compound: CNC(=O)C1=CC=CC=C1NC2=NC(=NC=C2Cl)NC3=C(C=C(C=C3)N4CCOCC4)OC
Summary of the method: as §1

defactinib = compound: CNC(=O)c1ccc(Nc2ncc(C(F)(F)F)c(NCc3nccnc3N(C)S(C)(=O)=O)n2)cc1 [defactinib]
Summary of the method: as §1

rucaparib = compound: CNCc1ccc(-c2[nH]c3cc(F)cc4c3c2CCNC4=O)cc1 [rucaparib]
Summary of the method: as §1

[9] = compound: CNc1nc(-c2ccc3c(N)n[nH]c3c2)cc(N2C[C@@H](C(=O)NC3CCCCC3)CC[C@H]2C)n1
Summary of the method: as §1

encorafenib = compound: COC(=O)N[C@@H](C)CNc1nccc(-c2cn(C(C)C)nc2-c2cc(Cl)cc(NS(C)(=O)=O)c2F)n1 [encorafenib]
Summary of the method: as §1

[10] = compound: COC(=O)[C@H](CCSC)NC(=O)C1=C(C=C(C=C1)NC[C@H](CS)N)C2=CC=CC=C2
Summary of the method: as §1

Measured: log2 fold change

LEMD3 (UniProt Q9Y2U8)
UniProt Q9Y2U8, sequence (Q9Y2U8 whole entry, looked up): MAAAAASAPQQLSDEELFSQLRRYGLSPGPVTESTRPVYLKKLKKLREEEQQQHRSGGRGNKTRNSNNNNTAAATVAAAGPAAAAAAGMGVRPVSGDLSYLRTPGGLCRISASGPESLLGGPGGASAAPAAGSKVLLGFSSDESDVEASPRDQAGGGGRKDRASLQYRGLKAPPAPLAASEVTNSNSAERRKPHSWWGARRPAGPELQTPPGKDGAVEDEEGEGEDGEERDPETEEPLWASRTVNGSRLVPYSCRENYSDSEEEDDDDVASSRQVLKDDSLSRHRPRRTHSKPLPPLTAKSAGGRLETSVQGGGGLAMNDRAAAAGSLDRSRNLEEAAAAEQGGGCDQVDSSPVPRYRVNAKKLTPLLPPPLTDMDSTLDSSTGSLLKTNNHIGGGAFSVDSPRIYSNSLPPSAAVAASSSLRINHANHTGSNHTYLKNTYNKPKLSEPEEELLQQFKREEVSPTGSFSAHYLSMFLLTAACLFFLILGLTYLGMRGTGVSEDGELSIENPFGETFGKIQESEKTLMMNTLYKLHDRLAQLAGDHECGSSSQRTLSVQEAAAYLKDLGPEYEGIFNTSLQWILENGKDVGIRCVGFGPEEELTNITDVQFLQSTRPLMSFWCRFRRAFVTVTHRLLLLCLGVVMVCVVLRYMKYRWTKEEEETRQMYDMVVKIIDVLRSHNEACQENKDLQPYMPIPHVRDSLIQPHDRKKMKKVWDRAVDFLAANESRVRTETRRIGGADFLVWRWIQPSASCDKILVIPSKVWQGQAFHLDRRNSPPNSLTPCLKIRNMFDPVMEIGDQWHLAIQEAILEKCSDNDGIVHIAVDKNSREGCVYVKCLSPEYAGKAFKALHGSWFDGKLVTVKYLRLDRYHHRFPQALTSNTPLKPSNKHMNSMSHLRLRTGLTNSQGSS
inactive: [1] -0.096 | [2] -0.063 | epoxomicin 0.095 | [3] -0.076 | [4] 0.003 | [5] 0.123 | rosiglitazone -0.03 | [6] -0.016 | [7] -0.081 | saracatinib -0.014 | sotrastaurin 0.013 | alvocidib -0.057 | Tubastatin A 0.062 | [8] 0.068 | defactinib -0.111 | rucaparib 0.027 | [9] 0.039 | encorafenib 0.026 | [10] -0.075
active: volasertib -0.324

ITIH4 (UniProt Q14624)
UniProt Q14624, sequence (Q14624 whole entry, looked up): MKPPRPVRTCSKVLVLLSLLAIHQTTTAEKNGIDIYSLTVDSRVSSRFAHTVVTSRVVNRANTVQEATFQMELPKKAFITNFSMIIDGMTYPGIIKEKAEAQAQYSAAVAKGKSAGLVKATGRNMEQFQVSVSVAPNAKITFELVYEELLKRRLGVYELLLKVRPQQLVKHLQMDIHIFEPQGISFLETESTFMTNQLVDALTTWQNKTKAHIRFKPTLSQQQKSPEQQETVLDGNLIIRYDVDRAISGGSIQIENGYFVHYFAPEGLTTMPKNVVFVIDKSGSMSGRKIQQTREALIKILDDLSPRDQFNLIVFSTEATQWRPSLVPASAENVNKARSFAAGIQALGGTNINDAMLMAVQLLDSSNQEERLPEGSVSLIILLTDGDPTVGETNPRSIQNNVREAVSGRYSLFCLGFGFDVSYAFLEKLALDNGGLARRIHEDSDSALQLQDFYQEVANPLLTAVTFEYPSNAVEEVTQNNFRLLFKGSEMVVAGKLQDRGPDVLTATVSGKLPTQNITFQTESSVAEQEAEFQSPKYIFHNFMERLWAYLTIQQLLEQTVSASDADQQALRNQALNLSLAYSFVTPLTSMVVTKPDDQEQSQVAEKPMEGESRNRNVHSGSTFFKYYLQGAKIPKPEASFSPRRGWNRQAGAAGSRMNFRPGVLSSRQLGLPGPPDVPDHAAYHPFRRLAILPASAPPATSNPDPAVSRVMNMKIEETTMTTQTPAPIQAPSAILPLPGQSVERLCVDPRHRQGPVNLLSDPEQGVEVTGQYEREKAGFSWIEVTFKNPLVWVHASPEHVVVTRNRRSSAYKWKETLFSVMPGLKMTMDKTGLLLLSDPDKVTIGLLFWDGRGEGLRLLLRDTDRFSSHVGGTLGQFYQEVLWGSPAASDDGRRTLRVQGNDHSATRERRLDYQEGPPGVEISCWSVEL
inactive: [1] -0.18 | volasertib -0.311 | [2] -0.248 | epoxomicin -0.318 | [3] 0.108 | [4] 0.102 | [5] -0.012 | rosiglitazone 0.129 | [6] 0.177 | [7] -0.413 | saracatinib 0.045 | sotrastaurin 0.271 | alvocidib 0.005 | Tubastatin A -0.003 | [8] -0.001 | defactinib 0.101 | rucaparib -0.142 | [9] -0.124 | encorafenib -0.001 | [10] -0.009

MCL1 (UniProt Q07820)
UniProt Q07820, sequence (Q07820 whole entry, looked up): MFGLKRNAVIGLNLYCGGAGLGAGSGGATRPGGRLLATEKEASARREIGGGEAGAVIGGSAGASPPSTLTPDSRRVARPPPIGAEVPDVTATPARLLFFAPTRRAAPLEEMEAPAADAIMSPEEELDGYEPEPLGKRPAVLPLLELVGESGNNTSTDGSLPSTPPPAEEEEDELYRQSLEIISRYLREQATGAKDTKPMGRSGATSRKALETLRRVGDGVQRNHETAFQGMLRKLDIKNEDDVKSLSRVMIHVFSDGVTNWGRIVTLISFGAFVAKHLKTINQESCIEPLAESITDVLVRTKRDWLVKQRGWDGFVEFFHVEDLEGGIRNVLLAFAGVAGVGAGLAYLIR
inactive: [1] -0.03 | volasertib -0.038 | [2] -0.033 | epoxomicin 0.308 | [3] 0.213 | [4] -0.032 | [5] 0.052 | rosiglitazone 0.019 | [6] -0.035 | [7] -0.209 | saracatinib 0.011 | sotrastaurin -0.114 | alvocidib -0.056 | Tubastatin A 0.268 | [8] -0.022 | defactinib -0.015 | rucaparib 0.029 | [9] -0.063 | encorafenib 0.004 | [10] 0.047

KPNB1 (UniProt Q14974)
UniProt Q14974, sequence (Q14974 whole entry, looked up): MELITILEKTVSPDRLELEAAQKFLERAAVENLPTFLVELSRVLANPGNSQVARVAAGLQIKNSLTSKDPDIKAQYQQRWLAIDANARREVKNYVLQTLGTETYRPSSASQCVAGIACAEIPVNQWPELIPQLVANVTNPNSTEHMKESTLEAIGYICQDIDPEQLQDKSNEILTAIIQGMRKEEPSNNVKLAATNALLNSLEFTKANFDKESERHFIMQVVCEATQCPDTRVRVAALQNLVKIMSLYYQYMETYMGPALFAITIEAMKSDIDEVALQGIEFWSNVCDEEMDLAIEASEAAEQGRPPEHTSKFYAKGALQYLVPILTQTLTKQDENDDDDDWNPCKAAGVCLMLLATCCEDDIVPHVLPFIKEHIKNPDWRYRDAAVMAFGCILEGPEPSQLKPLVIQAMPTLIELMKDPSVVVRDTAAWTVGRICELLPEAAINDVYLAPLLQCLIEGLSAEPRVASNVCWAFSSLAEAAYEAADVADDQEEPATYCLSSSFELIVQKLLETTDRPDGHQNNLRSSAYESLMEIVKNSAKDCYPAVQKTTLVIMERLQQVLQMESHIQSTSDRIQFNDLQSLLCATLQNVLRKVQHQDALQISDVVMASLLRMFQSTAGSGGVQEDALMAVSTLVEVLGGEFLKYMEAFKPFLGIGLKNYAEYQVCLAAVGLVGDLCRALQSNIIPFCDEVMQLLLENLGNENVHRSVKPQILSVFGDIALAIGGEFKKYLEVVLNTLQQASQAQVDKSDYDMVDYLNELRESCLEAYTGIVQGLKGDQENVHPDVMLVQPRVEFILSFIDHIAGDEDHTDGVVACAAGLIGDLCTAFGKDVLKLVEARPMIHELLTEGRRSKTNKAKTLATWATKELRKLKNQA
inactive: [1] -0.105 | [2] 0.04 | epoxomicin 0.04 | [3] 0.009 | [4] 0.016 | [5] 0.048 | rosiglitazone 0.027 | [6] 0.102 | [7] -0.212 | saracatinib -0.076 | sotrastaurin -0.21 | alvocidib -0.01 | Tubastatin A 0.031 | [8] 0.043 | defactinib -0.039 | rucaparib 0.126 | [9] 0.032 | encorafenib 0.201 | [10] -0.063
active: volasertib -0.432

MAD2L1 (UniProt Q13257)
UniProt Q13257, sequence (Q13257 whole entry, looked up): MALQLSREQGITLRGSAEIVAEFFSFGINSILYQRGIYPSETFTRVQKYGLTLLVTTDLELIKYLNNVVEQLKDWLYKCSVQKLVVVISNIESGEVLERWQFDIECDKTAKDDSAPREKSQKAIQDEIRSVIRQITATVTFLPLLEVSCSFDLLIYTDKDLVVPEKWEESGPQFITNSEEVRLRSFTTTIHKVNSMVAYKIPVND
inactive: [1] -0.058 | [2] 0.016 | epoxomicin -0.045 | [3] 0 | [4] -0.038 | [5] 0.002 | rosiglitazone 0.052 | [6] -0.081 | [7] -0.166 | saracatinib 0.037 | sotrastaurin -0.056 | alvocidib -0.109 | Tubastatin A 0.01 | [8] 0.05 | defactinib -0.112 | rucaparib -0.058 | [9] -0.046 | encorafenib -0.007 | [10] -0.04
active: volasertib -0.381

MICOS13 (UniProt Q5XKP0)
UniProt Q5XKP0, sequence (Q5XKP0 whole entry, looked up): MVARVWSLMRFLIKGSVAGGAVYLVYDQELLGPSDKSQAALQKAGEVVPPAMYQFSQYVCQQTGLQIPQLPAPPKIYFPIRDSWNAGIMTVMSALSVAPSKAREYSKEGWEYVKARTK
active: [7] -0.579
inactive: [1] -0.132 | volasertib -0.181 | [2] 0.025 | epoxomicin 0.023 | [3] -0.023 | [4] -0.043 | [5] 0.026 | rosiglitazone 0.011 | [6] -0.044 | saracatinib 0.039 | sotrastaurin 0.01 | alvocidib -0.001 | Tubastatin A 0 | [8] 0.005 | defactinib -0.07 | rucaparib -0.041 | [9] -0.017 | encorafenib -0.028 | [10] -0.005

KNTC1 (UniProt P50748)
inactive: [1] -0.255 | [2] 0.022 | epoxomicin 0.016 | [3] -0.015 | [4] -0.007 | [5] 0.037 | rosiglitazone 0.044 | [6] 0.027 | [7] -0.219 | saracatinib -0.034 | sotrastaurin -0.051 | alvocidib 0.013 | Tubastatin A 0.018 | [8] 0.033 | defactinib -0.044 | rucaparib 0.021 | [9] -0.076 | encorafenib 0.077 | [10] -0.041
active: volasertib -0.504

MAGOHB (UniProt Q96A72)
UniProt Q96A72, sequence (Q96A72 whole entry, looked up): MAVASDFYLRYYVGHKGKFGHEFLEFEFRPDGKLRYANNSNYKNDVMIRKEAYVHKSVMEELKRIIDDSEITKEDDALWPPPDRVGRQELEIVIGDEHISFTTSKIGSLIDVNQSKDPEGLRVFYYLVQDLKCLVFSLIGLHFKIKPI
inactive: [1] -0.046 | volasertib -0.096 | [2] 0.014 | epoxomicin 0.007 | [3] -0.041 | [4] 0.003 | [5] 0.013 | rosiglitazone 0.017 | [6] -0.039 | [7] 0.023 | saracatinib -0.047 | sotrastaurin -0.009 | alvocidib 0.03 | Tubastatin A 0.014 | [8] -0.007 | defactinib -0.003 | rucaparib -0.021 | [9] 0.022 | encorafenib 0.019 | [10] -0.071

Reference: the supplement of paper PMC10849652
